Source: PubChem (several laboratories)
A selection: hits, their analogues and other compounds. The true share with any hit is near 2.1%.
MsrA inhibitor: inhibits bovine methionine sulfoxide reductase A | purified bovine MsrA, absorbance read-out | inhibition, % at 15.5 µM | 0.75% of 360,000 active; in the data active = inhibition above about 4.5%;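 also: 0% = vehicle wells with enzyme and 100% = reference inhibitor wells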
SMARCA2 act: increases SMARCA2 function in MMTV reporter cells; MG213 cells, MMTV-luciferase reporter, dexamethasone, overnight; activation, % at 9.1 µM; 1% of 370,000 active; AID 652017; in the data active = activation above about 7.8%;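 also: 0% = vehicle wells and 100% = reference activator wells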
MsrA act: activates bovine MsrA enzyme | purified bovine MsrA, absorbance read-out | activation, % at 10.6 µM | 0.3% of 360,000 active | AID 602163; in the data active = activation above about 7.5%;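 also: 0% = vehicle and 100% = reference activator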
ABCB6 inh MLPCN: human ABCB6 transporter inhibition; Q9NP58; K562-ABCB6 porphyrin accumulation, flow cytometry, 1 h; stronger effect = lower value; fluorescence ratio to DMSO, % at 10 µM; 0.19% of 360,000 active; AID 602162;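 active = fluorescence ratio to DMSO below 75%, the collection mean minus 3 SD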;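 also: signal is porphyrin accumulated inside mitochondria; 100% equals median channel fluorescence of DMSO control wells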
Target sequence (Q9NP58 whole entry, looked up): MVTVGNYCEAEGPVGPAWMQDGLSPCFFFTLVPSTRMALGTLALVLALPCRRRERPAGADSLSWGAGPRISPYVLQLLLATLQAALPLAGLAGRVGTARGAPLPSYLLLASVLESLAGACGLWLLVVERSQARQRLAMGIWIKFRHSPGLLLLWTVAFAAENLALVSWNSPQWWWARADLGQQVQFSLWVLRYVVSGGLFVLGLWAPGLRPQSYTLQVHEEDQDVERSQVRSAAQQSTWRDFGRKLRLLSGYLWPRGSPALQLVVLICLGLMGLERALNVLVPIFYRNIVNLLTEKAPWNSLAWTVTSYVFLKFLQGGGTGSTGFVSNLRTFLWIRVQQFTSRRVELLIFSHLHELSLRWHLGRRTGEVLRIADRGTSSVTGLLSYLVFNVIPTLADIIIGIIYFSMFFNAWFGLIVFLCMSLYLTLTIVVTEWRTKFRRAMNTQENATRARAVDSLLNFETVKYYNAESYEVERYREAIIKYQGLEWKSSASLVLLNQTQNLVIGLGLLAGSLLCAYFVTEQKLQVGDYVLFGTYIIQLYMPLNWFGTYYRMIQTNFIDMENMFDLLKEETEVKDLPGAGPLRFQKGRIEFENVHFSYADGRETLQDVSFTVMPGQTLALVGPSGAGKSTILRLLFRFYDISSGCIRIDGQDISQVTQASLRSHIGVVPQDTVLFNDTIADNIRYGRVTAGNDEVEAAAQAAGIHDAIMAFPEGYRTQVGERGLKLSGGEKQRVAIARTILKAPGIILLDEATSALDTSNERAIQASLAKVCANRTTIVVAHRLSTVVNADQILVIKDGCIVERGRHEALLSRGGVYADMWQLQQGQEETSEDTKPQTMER
ABCB6 inh CP1: human ABCB6 transporter inhibition; K562-ABCB6 porphyrin accumulation, flow cytometry, 1 h; stronger effect = lower value; ratio response (% of DMSO), % at 10 µM; shares compounds with ABCB6 inh MLPCN; 700 tested, under 10 active;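 active = repeat-averaged ratio response below 75% of DMSO, the collection mean minus 3 SD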;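 also: median porphyrin fluorescence at 575 nm with 488 nm excitation from mitochondria; lower ratio means less porphyrin signal so ABCB6 inhibition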
An asterisk follows results filed as active; / = not tested or not shown.

SMILES | MsrA inhibitor | SMARCA2 act | MsrA act | ABCB6 inh MLPCN | ABCB6 inh CP1
CCOC(=O)C(C)NC(=O)CCc1nnc2ccc(N3CCCCC3)nn12 (centres undefined) | 1.3 | 1.8 | -3.2 | 90.0 | 98.0
Cc1[nH]c2ccc(C(=O)OCCN(C)C)cc2c1C | 0.5 | 0.6 | -2.4 | 90.0 | /
COc1cccc(/C=C2\CC3(OC(=O)c4ccco4)CCCN2C3)c1 (centres undefined) | / | -2.0 | / | / | /
COc1ccc([C@H]2OC(=O)C[C@H]2C(=O)N2CCN(C(=O)C3CCCO3)CC2)cc1OC (some centres undefined) | / | -5.8 | / | / | /
CCCNC(=O)COC(=O)c1ccccc1C(=O)c1ccc(Cl)c([N+](=O)[O-])c1 | -0.8 | -6.3 | -6.5 | 57.0* | 93.0
COCCNC(=O)/C(C#N)=C/c1cccc(/C=C(\C#N)C(=O)NCCOC)c1 | -0.6 | 1.8 | -2.0 | 98.0 | /
Clc1ccc(Cl)c(OCCN2CCCC2)c1 | 0.5 | -1.7 | -1.7 | 49.0* | 105.0
CCOC(=O)c1c(NC(=O)c2ccc(N3C(=O)[C@@H]4[C@H](C3=O)[C@H]3C=C[C@@H]4C3)cc2)sc2c1CC(C)CC2 (some centres undefined) | -1.4 | 2.7 | -1.3 | 68.0* | 96.0
CC1CCN(S(=O)(=O)c2c[nH]c(=O)[nH]c2=O)CC1 | -1.2 | 0.6 | 0.5 | 96.0 | /
Cc1cccc(C)c1NC(=O)C(c1ccccc1OC(F)(F)F)N1CCN(C)CC1 (centres undefined) | 1.2 | -3.2 | / | / | /
C/C(=N\NC(=O)c1ccc(F)cc1)c1ccc(NC(=O)Cc2ccccc2)cc1 | 0.6 | 5.5 | -0.1 | 100.0 | /
CCCCOc1ccc(/C=C2/Sc3ccccc3C2=O)cc1 | 0.2 | -0.8 | -1.4 | 125.0 | /
CC(C)COC(=O)N1CCCCC1c1cc(C(=O)Nc2ccccc2)no1 (centres undefined) | -0.7 | 1.1 | -1.4 | 97.0 | /
Cc1cc(C)cc(N=Cc2ccc([N+](=O)[O-])s2)c1 | 2.5 | -0.7 | 5.4 | 113.0 | /
COC(=O)c1ccccc1NC(=O)Nc1cc(C(C)(C)C)on1 | -0.5 | 4.9 | -3.0 | 107.0 | /
Cc1ccc(-c2cc(C(F)(F)F)c(C#N)c(SCCC#N)n2)o1 | 0.7 | -2.9 | -2.3 | 71.0* | 103.0
CN(C)S(=O)(=O)c1cccc(C(=O)N/N=C\c2ccccc2)c1 | / | -2.4 | / | / | /
O=C1N(CCCN2C(=O)C3(OCCO3)c3ccccc32)c2ccccc2C12OCCO2 | 0.2 | -3.7 | -1.7 | 68.0* | 103.0
Cc1nn(CCC#N)c(N)c1C1(O)C(=O)Nc2c(Cl)cc(Cl)cc21 (centres undefined) | 1.9 | -3.7 | -0.6 | 13.0* | 96.0
CC(=O)Nc1ccc(NC(=O)C2Cc3c(-c4cccc(C(C)=O)c4)ccnc3O2)cc1 (centres undefined) | -0.1 | 0.6 | -0.1 | 102.0 | 102.0
O=C(CN(C(=O)OCC1c2ccccc2-c2ccccc21)[C@@H](Cc1ccccc1)C(=O)O)OCc1ccc(C(=O)NCc2ccccc2)cc1 | / | -2.2 | / | / | /
CCc1ccc(CNC(=O)C2Cc3cc(S(=O)(=O)N4CCCC4)ccc3N2C(C)=O)cc1 (centres undefined) | 0.2 | -2.5 | -3.4 | 5.0* | 99.0
CCOC(=O)C1(C(F)(F)F)N=C(C(F)(F)F)Nc2ccc(F)cc21 (centres undefined) | 1.1 | -3.7 | -4.6 | 59.0* | 103.0
CN(C)NC1=CC(=[N+]2CCCC2)CC(C)(C)C1 | 1.4 | -0.3 | -4.6 | 98.0 | /
O=C(NCc1ccc2c(c1)OCO2)c1nc(S(=O)(=O)Cc2ccccc2F)ncc1Cl | 0.6 | -12.2 | -3.8 | 103.0 | /
SMILES | MsrA inhibitor | SMARCA2 act | MsrA act | ABCB6 inh MLPCN | ABCB6 inh CP1
C[C@@H]1CCN(C2CC2)S(=O)(=O)c2c(cccc2N2CCC[C@H]2CO)O1 | / | 1.1 | / | / | /
CCOc1cc(C(=O)NCc2ccc(-c3nc4ccccc4o3)cc2)cc(OCC)c1OCC | 0.5 | -2.6 | -4.3 | 70.0* | 98.0
O=c1c2ccccc2n(Cc2ccccc2)n1[C@@H](Cc1ccccc1)Cn1cc(-c2ccc(-c3ccccc3)cc2)nn1 | / | -3.9 | / | / | /
CCOc1ccc2nc(N3C(=O)C(O)=C(C(=O)c4ccco4)C3c3ccco3)sc2c1 (centres undefined) | 0.8 | 7.9* | -4.4 | 98.0 | /
CN(C)CC(=O)N[C@H]1C[C@@H]2O[C@H](CO)CC[C@@H]2O[C@@H]1CCc1ccc(-c2ccc(F)cc2)cc1 | / | 1.8 | / | / | /
COCCCN1C(=O)[C@H](CC(=O)NCc2ccc(OC)c(OC)c2)[C@]2(C(=O)OC)CCCCC=C12 | / | -2.7 | / | / | /
O=C1NC(Cc2ccccc2)C(=O)N1Cc1ccccc1 (centres undefined) | -0.9 | 2.8 | -6.5 | 106.0 | /
Cc1ccc(NC(=O)/C=C/C(=O)O)c([N+](=O)[O-])c1 | -0.8 | 7.8* | -4.8 | 95.0 | /
COc1cccc(-c2nc(NC(C)C)c3ccccc3n2)c1O | 2.8 | -0.7 | -0.9 | 49.0* | 99.0
O=C(CCS(=O)(=O)c1ccc(Br)cc1)Nc1ccc2c(c1)OCO2 | -0.7 | 2.1 | -9.7 | 104.0 | /
CC(=O)Nc1ccc(-c2cn3c(n2)SCC3)cc1 | 0.2 | 1.6 | -1.2 | 99.0 | /
Cc1ccc(-c2ccc(/C=C3/NC(=O)NC3=O)o2)cc1[N+](=O)[O-] | -0.3 | -0.7 | -12.8 | 103.0 | /
CCOC(=O)C1=CCN(S(=O)(=O)c2ccc(Cl)cc2)C1c1cccc(C)c1 (centres undefined) | 0.4 | -4.6 | 0.1 | 100.0 | /
CCNc1oc(-c2ccc(OC)cc2)nc1S(=O)(=O)c1ccc(Br)cc1 | -0.2 | -1.8 | -1.7 | 90.0 | /
COC(=O)C[C@H]1C=C[C@@H](NC(=O)NC2CCCCC2)[C@@H](CO)O1 | -0.2 | 0.0 | / | / | /
CCn1cc([N+](=O)[O-])c(C(=O)N2N=C3/C(=C/c4cccs4)CCCC3C2c2cccs2)n1 (centres undefined) | 4.2 | -5.1 | -1.6 | 66.0* | 100.0
CCCNC(=O)C[C@H]1CC[C@H]2[C@@H](COc3ccc(NC(=O)c4cncs4)cc3C(=O)N2C)O1 | / | -1.4 | / | / | /
CC1(C(=O)NCC2CC2)Cc2c(-c3ccccc3)ccnc2O1 (centres undefined) | 1.4 | 0.9 | -3.9 | 117.0 | /
O=c1c2ccccc2oc2cc(NCCCN3CCOCC3)ccc12 | 4.6* | 5.9 | -3.0 | 91.0 | /
COc1ccc(-n2c(C(C)n3nc(C)c([N+](=O)[O-])c3C)n[nH]c2=S)cc1 (centres undefined) | 0.2 | -0.9 | 3.0 | 97.0 | /
Cn1c(-c2ccc(F)cc2)cc2onc(-c3c(F)cccc3Cl)c2c1=O | 0.4 | 10.3* | / | / | /
O=C(Nc1ccc(F)cc1F)C1CCN(c2nnc(-n3cccc3)s2)CC1 | / | 4.2 | / | / | /
CCCCN(C)C(=O)c1ccc2c(c1)NC(=O)C(C)(C)O2 | / | -3.0 | / | / | /
O=C(NCc1ccc(F)cc1Cl)C1CCN(S(=O)(=O)N2CCC3(CC2)OCCO3)CC1 | 0.2 | -2.9 | -0.7 | 69.0* | 96.0
O=S1(=O)c2ccc(Br)cc2OC[C@@H](c2ccccc2)N1Cc1cn(Cc2ccccc2)nn1 | / | 2.6 | / | / | /
CC(C)(C)c1ccc(CC(=O)N2CCC2(C)C(=O)NS(=O)(=O)c2cccc(F)c2)cc1 (centres undefined) | 0.4 | -2.2 | -1.5 | 98.0 | 102.0
COc1cc(C)c(CN2CCN(c3ncccn3)CC2)cc1C | -1.7 | 3.0 | -6.2 | 16.0* | 97.0
C=CCN1C(=O)[C@H](CC(=O)NCc2ccc(OC)c(OC)c2)[C@@]2(C(=O)OCC)CCCC=C12 | / | -0.1 | / | / | /
